# According to the supplement of paper PMC13380429:
# A number with no mark means an inactive call.
# System: Vero E6 infected with SARS-CoV-2
# Experiment: inhibition of SARS-CoV-2 cytopathic effect; higher = more antiviral protection, active = above 15
# Conditions: 48 h
Compound,inhibition of SARS-CoV-2 cytopathic effect (1 nM),inhibition of SARS-CoV-2 cytopathic effect (8.33 nM) [%],inhibition of SARS-CoV-2 cytopathic effect (100 nM) [%],inhibition of SARS-CoV-2 cytopathic effect (833.33 nM) [%],inhibition of SARS-CoV-2 cytopathic effect (10000 nM)
Cc1ncc(C[n+]2csc(CCO)c2C)c(N)n1 [thiamine],-3.81%,-0.57,-1.61,-1.44,0.13%
CCC(=O)c1cc(-c2ccc(Cl)cc2)n(-c2ccc(S(N)(=O)=O)cc2)c1C,-0.96%,-3.03,0.71,-1.12,3.3%
Cc1ccc(/C=C2\CNC/C(=C\c3ccc(C)cc3)C2=O)cc1,-3.15%,-1.97,-0.54,-0.34,0.13%
O=C(Cc1ccc(Cl)c(Cl)c1)N1CCCC[C@@H]1CN1CCCC1,-0.96%,2.64,1.57,-0.63,-4.8%
Cc1c(Cl)cccc1S(=O)(=O)Nc1nc(NCCc2ccccc2)nc2c1CN(Cc1ccccc1)CC2,5.62%,1.85,0.14,0.89,-1.37%
CN1CCc2cc3c(cc2[C@H]1[C@@H]1OC(=O)c2c1ccc1c2OCO1)OCO3 [bicuculline-(+)],0.45%,1.6,0.39,0.32,0.5%
CCCc1c2oc(C(=O)O)cc(=O)c2cc2c(=O)cc(C(=O)O)n(CC)c12 [nedocromil],2.42%,1.24,0.71,1.06,0.79%
Cc1ccccc1C(C(=O)NC1CCCCC1)N(C(=O)Cn1ccnc1C)c1cccc(F)c1 (stereo not given),-0.81%,-1.8,0.77,1.79,-0.96%
CC1(C)OC[C@H](NC(=O)Nc2ccc(Br)cc2Br)[C@H](c2ccccc2)O1,-1.15%,0.87,-2.04,-3.68,-5.84%
COC(=O)N[C@H](C(=O)N1CCC[C@H]1c1nc(-c2ccc3c(c2)O[C@@H](c2ccccc2)n2c-3cc3cc(-c4c[nH]c([C@@H]5CCCN5C(=O)[C@@H](NC(=O)OC)C(C)C)n4)ccc32)c[nH]1)C(C)C [elbasvir],1.03%,1.52,0.09,-1.19,-4.27%
CCCOC(=O)c1ccc(O)cc1 [propyl 4-hydroxybenzoate],-1.38%,-0.18,-0.42,2.26,-3.05%
CCOc1nc2cccc(C(=O)O)c2n1Cc1ccc(-c2ccccc2-c2noc(=O)[nH]2)cc1 [azilsartan],0.19%,1.58,2.59,2.65,0.22%
Nc1nccc2c1ncn2[C@@H]1O[C@H](CO)[C@@H](O)[C@@H]1O [3-deazaadenosine],-0.84%,-2,-2.27,-0.63,-2.6%
N#Cc1cnc2cnc(NCc3cccnc3)cc2c1Nc1ccc(F)c(Cl)c1,0.87%,1.05,2.35,-1.3,-8.45%
Cc1ccnc(NC(=O)C(C)c2cccc(C(=O)c3ccccc3)c2)c1 (stereo not given) [piketoprofen],0.01%,0.74,2.28,-1.34,3.81%
COc1ccc(Cn2ccc3ccc(C(=O)NO)cc32)cc1,0.35%,0.42,3.29,1.7,-2.47%
CCCNC(C)C(=O)Nc1ccccc1C (stereo not given) [prilocaine],3.07%,-1.58,-0.81,2.12,2%
COc1cccc(C(=O)CCN[C@@H](C)[C@H](O)c2ccccc2)c1 [oxyfedrine],0.05%,1.34,-0.45,0.14,1.77%
CCN(CC)CCOc1ccc(/C(=C(\Cl)c2ccccc2)c2ccccc2)cc1 [clomifene],0.1%,1.97,2.27,3.88,21.1% (active)
CCCCCCOc1ccccc1C(N)=O [exalamide],-5.16%,-3.3,-2.73,-0.34,-3.76%

Compound,inhibition of SARS-CoV-2 cytopathic effect (1 nM),inhibition of SARS-CoV-2 cytopathic effect (8.33 nM) [%],inhibition of SARS-CoV-2 cytopathic effect (100 nM) [%],inhibition of SARS-CoV-2 cytopathic effect (833.33 nM) [%],inhibition of SARS-CoV-2 cytopathic effect (10000 nM)
COc1ccc(O)c(C(C)(C)C)c1.COc1ccc(O)cc1C(C)(C)C [butylated-hydroxyanisole],-2.13%,-2.11,-2.79,0.85,-1.88%
CN1CCCC(n2nc(Cc3ccc(Cl)cc3)c3ccccc3c2=O)CC1 (stereo not given) [azelastine],-1.24%,-0.03,-3.43,-2.95,-3.03%
CC1(CN)Cc2ccccc2C1,4.53%,-3.63,-3.31,1.99,-3.29%
O=C(NCC1(N2CCN(c3ccccc3)CC2)CCOCC1)c1cccnc1Sc1ccccc1,-0.72%,1.47,1,-2.18,0.86%
CCCN1CC(NS(=O)(=O)N(CC)CC)CC2Cc3c(O)cccc3CC21 (stereo not given) [quinagolide],-1.57%,-0.18,-0.29,-13.8,-6.37%
Cc1cc(C)c2nc(-c3ccccn3)cc(C(=O)Nc3ccc(S(=O)(=O)Nc4onc(C)c4C)cc3)c2c1,-1.1%,1.15,-0.62,-9.3,-3.05%
COc1cc([C@@H]2c3cc4c(cc3[C@@H](O[C@@H]3O[C@@H]5CO[C@@H](c6cccs6)O[C@H]5[C@H](O)[C@H]3O)[C@H]3COC(=O)[C@H]23)OCO4)cc(OC)c1O [teniposide],1.37%,2.49,4.69,1.54,-7.08%
NC(=O)N1c2ccccc2CC(=O)c2ccccc21 [oxcarbazepine],0.74%,3.71,4.19,-0.85,4.57%
C=CCN1CCCC1CNC(=O)c1cc2nn[nH]c2cc1OC (stereo not given) [alizapride],0.31%,1.78,-1.64,-1.24,-0.58%
O=C(O)C[C@H](O)C[C@H](O)/C=C/c1c(C2CC2)nc2ccccc2c1-c1ccc(F)cc1 [pitavastatin],1.96%,3.86,3.12,2.39,6.01%
COc1cc(N)c(Cl)cc1C(=O)NC1CN2CCC1CC2 (stereo not given) [zacopride],0.12%,-0.23,-1.28,-2.33,-4.26%
O=C(O)CCCCCCCC(=O)O [azelaic-acid],24.2% (active),0.49,-0.06,0.7,-3.28%
C[C@@H](O)[C@H]1C(=O)N2C(C(=O)O)=C(S[C@@H]3CN[C@H](C(=O)Nc4cccc(C(=O)O)c4)C3)[C@H](C)[C@H]12 [ertapenem],0.22%,3.19,1.71,2.2,2.62%
CCN(CC)CCOC(=O)C1(C2CCCCC2)CCCCC1 [dicycloverine],17.5% (active),0.53,2.57,0.85,1.16%
CCS(=O)(=O)CCn1c([N+](=O)[O-])cnc1C [tinidazole],-3.22%,-2.91,1.02,4.13,-0.87%
O=C(O)CCc1nc(-c2ccccc2)c(-c2ccccc2)o1 [oxaprozin],-1.4%,-2.65,-0.38,-0.99,0.84%
COc1cc(N2CCC(N)CC2)ccc1Nc1ncc(Cl)c(-c2c[nH]c3ccccc23)n1,-1%,0.49,-1.87,-3.58,-8.45%
Oc1ccc(/C=C/c2cc(O)cc(O)c2)cc1 [resveratrol],1.06%,0.64,-2.17,-0.25,3.82%
COc1cc(C(=O)OCCCN2CCCN(CCCOC(=O)c3cc(OC)c(OC)c(OC)c3)CC2)cc(OC)c1OC [dilazep],0.92%,1.04,-0.17,-1.09,4.8%
CC(C)(C)c1cc(C(C)(C)C)c(NC(=O)c2c[nH]c3ccccc3c2=O)cc1O [ivacaftor],-1.65%,1.11,-2.96,-10.4,-4.71%
